Measurements taken from PubChem BioAssay AID652065 (The Scripps Research Institute Molecular Screening Center, 2013).
The campaign covered roughly 4,300 compounds. About 3,000 (70%) were called active. So high a share suggests a set chosen from earlier hits. Not all results are given here. A number with no mark means an inactive call.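 The calls were made as follows: active = inhibition above a per-plate cutoff, the mean inhibition of sample wells plus 3 SD (cut at about 35% in these data); inactive = the rest.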

assay: small molecules binding CAG repeat RNA – biochemical, fluorescence, confirmation (AID 652065); settings: r(CAG) RNA repeat, TO-PRO-1 dye displacement fluorescence; at 3 µM; hits give high values;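 also: loss of TO-PRO-1 fluorescence as compound displaces dye from 1x1 AA loop RNA; 0% = DMSO only wells and 100% = 100 µM mitoxantrone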

SMILES | inhibition
O=C(O)CC/C(=C\c1cc2c(cc1Br)OCO2)c1nc2ccccc2s1 | 50.5% (active)
Cc1nnc(SC(C(=O)Nc2cc(Cl)cc(Cl)c2)c2ccccc2)[nH]c1=O (centres undefined) | 64.1% (active)
Cc1ccc(C(=O)/C=C/Nc2ccc(S(=O)(=O)Nc3onc(C)c3C)cc2)cc1 | 62.5% (active)
COc1ccc(C(N)c2csc(NC(=O)Nc3cccc(C(F)(F)F)c3)n2)cc1 (centres undefined) | 25.6%
O=C(CCc1ccccc1Cl)Nc1ccc(S(=O)(=O)Nc2nccs2)cc1 | 39.1% (active)
CCOC(=O)c1c(NC(=O)C2CC=CCC2C(=O)O)sc(C)c1CC (centres undefined) | 37.1% (active)
COC(=O)c1ccc(COc2ccc(/C=C/C(=O)c3ccc(OC)c(CSCC(=O)O)c3)cc2OC)cc1 | 66.9% (active)
Cc1ccc(-c2csc(C(C#N)=C(O)CN3CCN(C(=O)c4ccco4)CC3)n2)cc1 | 60.2% (active)
Cc1ccc(-n2c(SCC(=O)Nc3ccc(S(=O)(=O)Nc4nccs4)cc3)nnc2-c2ccccn2)cc1 | 60.6% (active)
NS(=O)(=O)c1ccc(NC2=CC(c3ccc(F)cc3)N(c3ccc(S(N)(=O)=O)cc3)C2=O)cc1 (centres undefined) | 12.6%
COc1ccc(Br)cc1/C=N/Nc1ccc(S(=O)(=O)Nc2ccccc2C(=O)O)cc1[N+](=O)[O-] | 93.4% (active)
C=CCn1c(=S)[nH]c2scc(-c3ccco3)c2c1=O | 27.3%
O=C(O)CCn1cc(/C=C/C(=O)c2ccc(Cl)cc2)c(-c2cccc(Br)c2)n1 | 86.2% (active)
Cc1ccc(CSc2nc(-c3ccccc3)c(C#N)c(=O)[nH]2)cc1 | 66.6% (active)
Cc1ccc(Cn2c(SCC(=O)N/N=C/c3ccccc3OCC(=O)O)nc3ccccc32)cc1 | 65.5% (active)
O=C(NNc1c2ccccc2nc2ccccc12)c1cc2ccccc2cc1O | 45.6% (active)
NS(=O)(=O)c1ccc(N=Nc2c(O)[nH]c3ccc(Br)cc23)cc1 | 18.8%
Oc1c(Cl)cc(Cl)c(Cl)c1Cc1c(O)c(Cl)cc(Cl)c1Cl | 91.4% (active)
CCc1nnc(NS(=O)(=O)c2ccc(NC(=S)NC(=O)c3cccs3)cc2)s1 | 46.7% (active)
Cc1sc2nc(SCC(=O)c3ccc(O)c(O)c3)n(Cc3ccco3)c(=O)c2c1C | 64.2% (active)
CC(Oc1ccc2c(-c3ccccc3)cc(=O)oc2c1)C(=O)NC(Cc1c[nH]c2ccccc12)C(=O)O (centres undefined) | 62.4% (active)

SMILES | inhibition
CSc1ccc(C=Nn2c(-c3ccc(F)cc3)n[nH]c2=S)cc1 | 41.7% (active)
O=C(Nc1cccc(F)c1)c1cc(-c2ccco2)nc2ccccc12 | 4.09%
COc1ccc(Cl)cc1-n1c(=S)sc2c(=O)n(-c3ccc(F)cc3)c(SCC(=O)O)nc21 | 28.9%
CCOc1ccc(-n2c(SCC(=O)Nc3cc(C(=O)O)ccc3Cl)nc3ccccc3c2=O)cc1 | 52.9% (active)
COc1ccc(Cc2nnc(SCC(=O)Nc3ccc(C)c(Cl)c3)[nH]c2=O)cc1 | 62.5% (active)
Cc1ccc(N=C2NC(=O)/C(=C/C=C/c3ccco3)S2)cc1C | 48.9% (active)
Cc1noc(NS(=O)(=O)c2ccc(NC(=O)c3oc4ccc(F)cc4c3C)cc2)c1C | 71.9% (active)
O=C(c1cccnc1)N(c1cc2sc(=O)oc2c2ccccc12)S(=O)(=O)c1ccccc1 | 57.6% (active)
CC1(C(=O)NS(=O)(=O)c2ccc(C#N)cc2)CCN1C(=O)c1ccc(C2CCCCC2)cc1 (centres undefined) | 51.7% (active)
O=c1cc(CN2CCN(S(=O)(=O)/C=C/c3ccccc3)CC2)c2ccc(O)cc2o1 | 22.5%
C[C@H]([C@@H](O)[C@@H](O)[C@@H](C)C(C)(C)C)[C@H]1CC[C@H]2C3CC[C@H]4C[C@H](OS(=O)(=O)O)[C@@H](OS(=O)(=O)O)C[C@]4(C)[C@H]3CC[C@]12C (some centres undefined) | 87.8% (active)
COc1ccc(NS(=O)(=O)c2cc(C(=O)Nc3ccccc3C(=O)O)ccc2C)cc1 | 52% (active)
CCCc1ccc(OCC(=O)NNC(=S)NC(=O)c2ccco2)cc1 | 56.7% (active)
COc1ccc(-c2nc3ccc(Br)cn3c2Cc2ccc(C)cc2)cc1OC | 9.11%
O=S(=O)(Nc1ccc(O)c2ccccc12)c1ccc(OC(F)(F)F)cc1 | 52.9% (active)
Nc1[nH]c(=S)nc2nc(-c3ccccc3)c(-c3ccccc3)nc12 | 15.6%
CN(C)S(=O)(=O)c1cccc(-c2nn(-c3ccccc3)cc2/C=C2\SC(=S)N(CC(=O)O)C2=O)c1 | 88.1% (active)
CC(C)c1nc(SCC(=O)Nc2cccc(C(=O)O)c2)c2c3c(sc2n1)CCCC3 | 61.1% (active)
CC(Oc1ccc2ccccc2c1)C(=O)NNC(=S)NC(=O)c1ccco1 (centres undefined) | 42.4% (active)
O=C(N/N=C/c1c(Cl)[nH]c2ccccc12)c1sc2ccccc2c1Cl | 22.9%
O=C(COc1ccc([N+](=O)[O-])cc1)Nc1cccc(C(=O)Nc2ccccc2C(=O)O)c1 | 62.4% (active)

SMILES | inhibition
N#Cc1c(-c2ccccc2)nc(SCc2cccc(C(F)(F)F)c2)[nH]c1=O | 80.3% (active)
CC1(C(=O)NS(=O)(=O)c2ccc3ccccc3c2)CCN1C(=O)C1(c2ccc(Cl)cc2)CCC1 (centres undefined) | 72% (active)
CCCOc1ccc(Cn2c(O)cc(=O)[nH]c2=O)cc1 | 18.4%
COc1ccc(S(=O)(=O)NCCc2c[nH]c3ccccc23)cc1OC | 0.91%
Nc1cccc(-c2cc(-c3ccccc3)nc(-c3cccc(N)c3)n2)c1 | 21.8%
O=C(Nc1nc(-c2ccco2)c(-c2ccco2)s1)c1ccco1 | 34.7% (active)
COc1ccc(S(=O)(=O)/N=C2\C=C(NS(=O)(=O)c3ccccc3)C(=O)c3ccccc32)cc1 | 85% (active)
COc1ccccc1/C=C/C=N/n1c(-c2ccc(Cl)cc2Cl)n[nH]c1=S | 42.1% (active)
NC(c1csc(NC(=O)Nc2cccc(C(F)(F)F)c2)n1)C1CCCCC1 (centres undefined) | 24.4%
Cc1cc2nc(-c3ccco3)c(Cc3cccc(F)c3)n2c(C)c1Br | 30.1%
CCOc1ccc(C(=O)Nc2ccc(S(=O)(=O)Nc3cc(C)on3)cc2)cc1 | 23.1%
C=CCNc1nc(N)c(C(=C(C#N)C#N)c2ccccc2)s1 | 15.9%
CC(C(=O)Nc1ccc(O)c(C(=O)O)c1)N1C(=O)/C(=C/c2cccs2)SC1=S (centres undefined) | 75.9% (active)
CCOC(=O)c1cc2cc(-c3c(C(=O)OCC)oc4cc(O)cc(O)c4c3=O)ccc2o1 | 40.4% (active)
COc1ccc(-c2cc(C(=O)NC(Cc3c[nH]c4ccccc34)C(=O)O)c(C)o2)cc1OC (centres undefined) | 61.4% (active)
Cc1ccc(Sc2cc(C(=O)c3ccccc3C(=O)O)ccc2[N+](=O)[O-])cc1 | 68.5% (active)
Cc1ccc(-n2c(SCC(=O)Nc3ccc(S(=O)(=O)Nc4nccs4)cc3)nnc2-c2ccncc2)cc1 | 67.3% (active)
Cc1cc(NS(=O)(=O)c2ccc(NC(=O)CSc3nnc(-c4ccc(C(C)(C)C)cc4)n3Cc3ccco3)cc2)nc(C)n1 | 23.6%
COCCNC(=O)Nc1ccc2nc(-c3ccco3)c(-c3ccco3)nc2c1 | 61.6% (active)
COc1ccc(COC(=O)NC(C(=O)O)c2ccccc2)cc1 (centres undefined) | 2.31%
O=C(NNC(=S)NC(=O)c1cn(-c2ccccc2)nc1-c1ccccc1)c1ccncc1 | 54.8% (active)

SMILES | inhibition
Clc1ccccc1CSc1nnc(-c2ccco2)c(-c2ccco2)n1 | 59.9% (active)
CC1(C(=O)NS(=O)(=O)Cc2cccc(Cl)c2)CCN1C(=O)Cc1ccc(Cl)cc1Cl (centres undefined) | 78.9% (active)
C=C1c2c(Cl)ccc(O)c2C(O)=C2C(=O)[C@]3(O)C(O)=C(C(N)=O)C(=O)[C@@H](N(C)C)[C@@H]3[C@@H](O)C12 (some centres undefined) | 70.9% (active)
O=C(COC(=O)c1ccc(NS(=O)(=O)c2cccs2)cc1O)Nc1ccc(F)cc1 | 23.1%
CCOC(=O)c1csc(NC(=O)Nc2cccc(OC)c2)n1 | 29.9%
COc1ccc(S(=O)(=O)NC(=O)C2(C)CCN2C(=O)c2ccccc2CCc2ccccc2)cc1 (centres undefined) | 34%
O=C(COc1ccccc1Cl)Nc1ccc(C(=O)c2ccc(C(=O)O)cc2)cc1 | 27.3%
Cc1cc(Br)cn2c(Cc3cccc(F)c3)c(-c3cccc(Br)c3)nc12 | 4.39%
Cc1ccc(C(C)C)c(OCCSc2nc3ccccc3n2CC(=O)O)c1 | 50.3% (active)
O=C(O)c1[nH]c2ccccc2c1C(c1cccc(O)c1)c1c(C(=O)O)[nH]c2ccccc12 | 38.5% (active)
N#Cc1c(-c2ccccc2)cc(-c2ccccc2)nc1SCC(=O)O | 44.6% (active)
CCOC(=O)C1Nc2ccc(C(F)(F)F)cc2C2C=CCC12 (centres undefined) | 18.9%
O=C(CCCN1C(=O)/C(=C\c2ccco2)SC1=S)Nc1cccc2ccccc12 | 17%
CC(C)(C)C1C/C(=C/c2ccco2)C(=O)/C(=C/c2ccco2)C1 (centres undefined) | 44.2% (active)
COc1ccc(-c2cc(=O)oc3cc(OCC(=O)N[C@@H](Cc4c[nH]c5ccccc45)C(=O)O)ccc23)cc1 | 65.3% (active)
O=c1ccc2c(-c3ccccc3S(=O)(=O)O)c3ccc(O)c(O)c3oc-2c1O | 91.4% (active)
Cc1ccc(-n2ncc3c(Nc4cccc(C(=O)O)c4)ncnc32)cc1 | 23.1%
O=C(N/N=C/c1cccnc1)c1cc2ccccc2cc1O | 9.03%
COc1ccc(/C=C/C(=O)c2ccc(NS(=O)(=O)c3ccc(C)cc3)cc2)cc1O | 54.9% (active)
Cc1c(C)c2c(OCC(=O)N[C@@H](C(=O)O)c3ccccc3)cc3c(c2oc1=O)CCC(C)(C)O3 | 46.1% (active)
Cc1ccc(Nc2nc(CSc3nnnn3-c3ccccc3)cc(=O)[nH]2)cc1 | 50.7% (active)
